TNAP act mid DEA: activates human TNAP at intermediate phosphate acceptor concentration; P05186; purified TNAP, CDP-star luminescence, 100 mM DEA, 30 min; stronger effect = higher value; scale: 0 levamisole-inhibited, 1 vehicle-only enzyme; activation factor at 20 µM; 64,000 tested, under 10 active; AID 813;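 active means activation factor of at least 2 at 20 µM, relative to controls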
MT1-MMP txn act: MT1-MMP promoter transcription activation. activation factor at 10 µM. actives 0.16% (n = 86,000). HT1080 MT1-MMP promoter luciferase reporter, luminescence, overnight; stronger effect = higher value;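 active means activation factor of at least 2 for MT1-MMP transcription at 10 µM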
Her2 expr inh: Her2 kinase expression inhibition | AID 645 | P04626 | HER2 level % of control, % at 10 µM | SKBR-3 HER2 protein level, AlphaScreen, 18-24 h; stronger effect = lower value | actives 0.69% (n = 65,000);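 active means HER2 level under 5% of the carrier-only control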;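 further: 100% = DMSO carrier and 0% = 500 nM PU-H71 HSP90 inhibitor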
Hsp90 block: displaces geldanamycin probe from tumor Hsp90; P07900; NCI-N417 lysate Hsp90, Cy3B-geldanamycin FP displacement; inhibition, % at 30 µM; actives 0.35% (n = 64,000); AID 429;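 active means inhibition above 50%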;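 further: 0% = tracer plus lysate wells and 100% = tracer alone without lysate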
HePTP inhibitor: blocks human HePTP tyrosine phosphatase | AID 521 | recombinant HePTP phosphatase activity, OD absorbance | actives 0.64% (n = 110,000) | inhibition, % at 20 µM | P35236; in the data active means inhibition above about 50%;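 further: plate controls were vehicle for no effect and reference inhibitor for full effect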
Target sequence (P35236 whole entry, looked up): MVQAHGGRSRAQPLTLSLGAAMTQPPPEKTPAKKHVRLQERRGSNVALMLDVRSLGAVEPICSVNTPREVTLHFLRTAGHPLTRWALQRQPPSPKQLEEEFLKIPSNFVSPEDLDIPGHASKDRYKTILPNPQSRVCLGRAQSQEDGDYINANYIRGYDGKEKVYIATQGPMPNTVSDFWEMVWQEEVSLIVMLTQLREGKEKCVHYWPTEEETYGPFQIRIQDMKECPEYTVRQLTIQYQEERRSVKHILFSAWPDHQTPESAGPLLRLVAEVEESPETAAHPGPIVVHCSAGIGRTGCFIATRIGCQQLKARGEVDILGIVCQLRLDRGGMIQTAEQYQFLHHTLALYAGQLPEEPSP
Ec RNAP inh: blocks E. coli RNA polymerase transcription | P0A8V2 | fluorescence transcription assay | inhibition, %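 (tested at 10 µM)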 | actives 0.2% (n = 62,000) | AID 559; in the data active means inhibition above about 20%;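 further: 0% = enzyme without compound and 100% = no enzyme blank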
The depositor's hits bear a star; / = no result given. A selection: hits, their analogues and other compounds. The true share with any hit is near 1.1%.

SMILES	TNAP act mid DEA	MT1-MMP txn act	Her2 expr inh	Hsp90 block	HePTP inhibitor	Ec RNAP inh
Cc1ccc(S(=O)(=O)/N=C2/C=C(S(=O)(=O)c3ccc(C)cc3)C(=O)c3ccccc32)cc1	/	/	/	/	-2	/
COc1cc(NC(=O)c2ccc(-c3cccc(Cl)c3)o2)ccc1NC(=O)c1ccco1	/	/	/	/	-4	/
Cc1ccc(C)n1-c1ccc(OCC(=O)O)cc1	/	/	/	/	104*	/
O=C1CSC(=S)N1/N=C/c1cccc(OCCOc2ccc(Br)cc2)c1	/	/	/	/	-3	/
CCOC(=O)C1=C(c2ccccc2)OC(N)=C(C#N)C1C(C)C (stereo unspecified)	1	1.2	91	1	-3	40*
CCN(CC)c1ccc(/C=C2/C(=O)NN(c3ccc(I)cc3)C2=O)c(O)c1	/	/	/	/	14	/
CCOc1cc(N2CCOCC2)c(OCC)cc1NC1=NCCCCC1	1	1.1	100	61*	4	6
C/C=C/C=C(/NC(=O)c1ccccc1)C(=O)OC	/	/	/	/	-6	/
Oc1ccc(C2CNCc3sccc32)cc1O (stereo unspecified)	/	/	/	58*	/	/
O=C(CC1S/C(=N\N=C\c2ccco2)NC1=O)Nc1cccc(Cl)c1Cl (stereo unspecified)	/	/	/	/	9	/
COCC(C)NC(=O)CCS(=O)(=O)c1nc(-c2ccc(OC)cc2)cc(C(F)(F)F)n1 (stereo unspecified)	0.8	/	-20*	-1	15	6
Cc1c(C#N)c(N)c(C(=O)c2ccccc2)n1Cc1ccccc1	0.8	1.2	-32*	0	-1	-2
Cc1cc(NS(=O)(=O)c2cccs2)no1	0.9	1	-30*	-1	2	4
CCCc1nc2oc3c(N4CCNCC4)ncnc3c2c2c1CCCC2	1	1	-15*	0	3	2
COc1ccc2c3c(cccc13)NN=C2C	0.8	/	90	86*	3	13
CN(C)CCCN1C(=O)C(=O)/C(=C(/O)c2ccc(OCc3ccccc3)cc2)C1c1cccnc1 (stereo unspecified)	1	1.2	73	78*	6	6
O=C1/C(=C/c2cc([N+](=O)[O-])ccc2Cl)SC(=S)N1c1ccccc1	/	/	/	/	2	/
Cc1ccc(S(=O)(=O)/N=C2/C=C(N3CCOCC3)C(=O)c3ccccc32)cc1	/	/	/	/	-18	/
CCCS(=O)(=O)c1nnnn1-c1cccc(OC)c1	1	0.1	-22*	3	9	-9
CCOc1ccc(N(CC(=O)Nc2ccc(C)cc2C)S(C)(=O)=O)cc1	/	/	/	/	-7	/
O=C(/N=C1\NC(=O)C(F)(C(F)(F)F)S1)NC1CCCCC1 (stereo unspecified)	0.9	/	108	-3	4	25*
CC1CCN(C(=O)c2ccc3nc4c5ccccc5c5ccccc5c4nc3c2)CC1	/	/	/	/	-3	/
O=C(NC1CCCCCC1)c1cc(-c2ccco2)nc2ccccc12	/	/	/	/	98*	/
CC(C)(C)c1cc(C(c2cccnc2)N2CCN(CCO)CC2)cc(C(C)(C)C)c1O (stereo unspecified)	0.9	/	-15*	-1	9	6
O=C(CSc1nnc(CNc2ccc(Cl)cc2)o1)Nc1nc2c(s1)CCCC2	0.8	1.2	88	1	8	23*
SMILES	TNAP act mid DEA	MT1-MMP txn act	Her2 expr inh	Hsp90 block	HePTP inhibitor	Ec RNAP inh
COc1ccccc1CC(=O)Nc1ccc(Br)cc1C	/	/	/	/	-8	/
COc1cccc(-c2nc3sc4c(c3c(=O)[nH]2)CCCC4)c1	/	/	/	/	4	/
CCCn1c(Nc2nc3ccccc3n2C)nc2ccccc21	1	1.1	-22*	0	6	1
O=C1NCC2=C1C(c1ccc(O)cc1)Nc1ccccc1N2 (stereo unspecified)	/	/	/	/	6	/
CCOC(=O)c1c(C)[nH]c(N=Nc2cccc(C)c2)c1C	/	1.7	/	/	/	/
Cc1c(C(=O)NCCc2ccccc2)oc2ccc(S(=O)(=O)N3CCOCC3)cc12	0.9	1.1	186	/	5	-1
O=C(O)c1ccc(Oc2ccc3c(c2)C(=O)N(c2ccc([N+](=O)[O-])cc2)C3=O)cc1	/	/	/	/	3	/
COc1ccc(-c2cc(-c3ccc(OC)c(OC)c3)n[nH]2)c(O)c1	/	2*	/	/	-4	/
COc1ccc(-n2nc3cc(C)c(NC(=O)c4ccc(C)cc4)cc3n2)cc1	/	/	/	/	5	/
CC(C)C1N=C(c2ccc3c(c2)OCO3)CC(c2ccccc2O)N1 (stereo unspecified)	/	2*	/	/	/	/
Cc1cccc(C(=O)Nc2ccc3nn(-c4ccc(F)cc4)nc3c2)c1	/	/	/	/	-11	/
Clc1ccc(Nc2nc(-c3cccnc3)cs2)cc1	/	1.6	/	/	/	/
CCOc1ccc(C(=O)Nc2ccc(-c3nc4ccccc4s3)cc2)cc1[N+](=O)[O-]	/	/	/	/	2	/
Cc1ccccc1CS(=O)(=O)c1nnc([C@H](CC(C)C)NC(=O)OC(C)(C)C)o1	0.9	0.9	-14*	-2	3	/
CC(=O)c1ccc(NC(=O)COc2ccc3ccccc3c2)cc1	/	/	/	/	5	/
Oc1ccc(N=Cc2ccc(O)c(O)c2)cc1	1	1.4	73	93*	5	9
O=C(COc1ccc2ccccc2c1)Nc1cccc(Br)c1	/	/	/	/	70*	/
COC(=O)CSc1nc2cc(C)ccc2cc1C#N	0.9	2*	89	-9	-5	2
CCCCn1c(SCc2c(C)noc2C)nc2cc(S(N)(=O)=O)ccc21	0.9	1.9	-21*	-4	3	5
COc1ccc(/C=C2/SC(=Nc3ccccc3)NC2=O)cc1O	/	/	/	/	2	/
Cc1ccccc1-n1c(SCC(=O)c2cc(C)n(C)c2C)nnc1-c1cccnc1	/	1.2	/	/	/	/
O=C1N=c2ccccc2=C1c1s/c(=N/N=C2/C(=O)Nc3ccccc32)n(-c2ccc(O)cc2)c1O	/	/	/	/	98*	/
CC1(C)CCCC2=C1CC1C(=O)N(Cc3cccnc3)C(=O)C1C2 (stereo unspecified)	0.9	1	-22*	0	13	9
CCOc1ccccc1N1CCN(C(=O)c2ccccc2)CC1	0.9	1	109	-1	2	4
O=C(Nc1ccc(F)cc1F)c1ccc(Cl)cc1	/	/	/	/	-15	/
SMILES	TNAP act mid DEA	MT1-MMP txn act	Her2 expr inh	Hsp90 block	HePTP inhibitor	Ec RNAP inh
O=C(/C=C\c1ccccc1)Nc1ccc2nn(-c3ccc(F)cc3)nc2c1	/	/	/	/	61*	/
COC(=O)c1sc(NC(=O)c2sc3cc(C)ccc3c2Cl)c(C#N)c1C	/	/	/	/	103*	/
Cc1cc(=O)c2n(Cc3ccc(Cl)cc3)nc[n+]2[nH]1	0.9	0.9	102	6	-4	49*
COc1cc(/C=C2\C(=O)N(c3cccc(C(=O)O)c3)N=C2C)ccc1O	/	/	/	/	24	/
O=C(O)c1ccc(NC(=O)c2ccc3c(c2)C(=O)N(c2ccc([N+](=O)[O-])cc2)C3=O)cc1	/	/	/	/	59*	/
COc1ccc2c(c1)-c1ccccc1S(=O)(=O)N2C(C)=O	1	1.1	84	-1	-5	29*
Brc1ccccc1-c1nc2ccccc2[nH]1	/	/	/	/	-2	/
CCN(CC)CCCNC(=O)c1cc2c(=O)n(C)c3ccccc3c2n1C	1	1.1	97	-2	-2	4
